Measured values from PubChem BioAssay AID463173 (ICCB-Longwood Screening Facility, Harvard Medical School, 2010).
The whole screen tested about 52,000 compounds, of which about 4,300 (8.3%) were called active. The full list was thinned out, with actives kept by preference. A number with no mark means an inactive call. Cut-off read from the data, not from the text of the source: active = survival mostly below about 52% (no sharp cut-off); inactive = mostly above about 56%.

System: DeltatarO mutant
Experiment: growth inhibition of S. aureus wild type versus tarO mutant, primary screen, teichoic acid synthesis inhibitors, RN4220, OD600 (AID 463173)
Conditions: OD600, 18 h, hits give low values, screened at 18.75 µg/mL (by protocol)

| Structure (SMILES) | survival |
| --- | --- |
| COc1ccc(OC)c(C2CC(=O)c3c([nH]c(C(=O)OC4CCC(C)CC4)c3C)C2)c1 (configuration not stated) | 81% |
| Cc1sc(-n2c(C)cc(/C=C(\C#N)C(=O)NCc3ccco3)c2C)c(C#N)c1C | 84% |
| CCCCNC(=O)c1cnc2sc(N3CCCCCC3)nn2c1=O | 79% |
| O=C(c1ccccc1)n1nc(-c2ccco2)nc1NCc1cccs1 | 81% |
| CCOC(=O)c1c(Nc2ccc(F)cc2)nnc(-c2ccccc2)c1-c1ccccc1 | -3% (active) |
| O=C(Cc1cccs1)Nc1c(C(=O)Nc2ccc(F)cc2)oc2ccccc12 | 94% |
| Cc1ccc(OCCn2cc(C(=O)c3ccco3)c3ccccc32)cc1C | 27% (active) |
| CCN(C(=O)c1cc2c(=O)oc3ccccc3c2s1)c1ccc(C)c(C)c1 | 15% (active) |
| CCOC(=O)CC(=O)CSc1nc2ccsc2c(=O)n1Cc1ccccc1 | 118% |
| Cc1ccc2occ(CC(=O)N(Cc3ccc(C(C)C)cc3)C3CCS(=O)(=O)C3)c2c1 (configuration not stated) | 66% |
| COc1ccccc1C1c2c(-c3ccc(Cl)cc3)n[nH]c2C(=O)N1c1ccc(C)cc1 (configuration not stated) | 79% |
| CC1C(=O)CCNC1c1ccccc1 (configuration not stated) | 65% |
| CCC(=O)N1c2ccccc2CC1C(=O)NCc1ccc(OC(C)C)cc1 (configuration not stated) | 97% |
| CCOC(=O)C1CCCN(C(=O)c2ccc3c(c2)N(Cc2cccc(Cl)c2)C(=O)c2ccccc2S3(=O)=O)C1 (configuration not stated) | 64% |
| COc1ccc(CCNCc2c(C(=O)O)c(C)n(Cc3c(F)cccc3Cl)c2C)cc1OC | 121% |
| Cc1ccc(OCC(=O)Nc2ccc(Cl)c(-c3nc4ccccc4[nH]3)c2)cc1C | 43% (active) |
| CCN(CC)S(=O)(=O)c1nnc(NC(=O)COc2ccc(C)cc2)s1 | 88% |
| COc1ccc(NC(=O)Cn2c(=O)nc(-c3ccccc3)c3ccccc32)cc1OC | 78% |
| CCC(=O)Oc1c(Sc2ccc(Cl)cc2)c(C)nn1C(C)(C)C | 78% |
| COc1cccc(/C=C/c2nc(C#N)c(NC3CCCCC3)o2)c1 | 69% |
| CC(=O)N1c2ccccc2C(=O)C1N1CCN(c2ccccc2)CC1 (configuration not stated) | 85% |
| Cc1ccccc1CN1CCCN(CC(=O)Nc2c(C)cccc2C)S1(=O)=O | 93% |
| Cc1ccc(S(=O)(=O)C(CNC(=O)c2ccc(C(F)(F)F)cc2)c2ccco2)cc1 (configuration not stated) | 130% |
| Cc1cccc(NC(=O)c2sc3cccc(Cl)c3c2Cl)c1 | 11% (active) |
| CCC(=O)OC1=C(C(C)=O)N(Cc2ccccc2)S(=O)(=O)c2ccccc21 | 62% |

| Structure (SMILES) | survival |
| --- | --- |
| Cc1cccc(NC(=O)c2cc3c(C)nn(-c4ccccc4)c3s2)c1 | 6% (active) |
| CC(C)(C)c1ccc(-c2ncccc2O)cc1 | 53% |
| O=C(CN1CCCC1)N1N=C(c2cccs2)CC1c1cccs1 (configuration not stated) | 86% |
| CCc1ccc(CNC(=O)CCn2c(=O)c3cccn3c3ccc(F)cc32)cc1 | 91% |
| O=C(Nc1sc2c(c1C(=O)N1CCCCC1)CCCC2)c1ccccc1Cl | 69% |
| COc1ccc(-c2noc(COc3cc(C)ccc3C)n2)cc1OC | -5% (active) |
| CCOC(=O)c1cnc2ccc(OC)cc2c1Nc1ccc(OCc2ccccc2Cl)cc1 | 8% (active) |
| Cc1cc(F)ccc1Nc1nc2ccccc2n2nnnc12 | 111% |
| Cc1ccc(-c2nc3sc(CCNC(=O)c4ccc(Br)o4)c(C)n3n2)cc1 | 84% |
| O=c1c2oc3ccccc3c2n(Cc2cccc(F)c2)c(=O)n1Cc1ccco1 | 75% |
| O=C(CN1c2ccccc2S(=O)(=O)c2ccccc21)Nc1ccccc1Cl | 57% |
| CCOc1ccccc1NC(=O)CN1C(=O)C(=O)c2ccccc21 | 94% |
| CCCCN(C)CCNC(=O)c1c2c(nc3ccccc13)C(=O)N(C1CCCCC1)C2 | 102% |
| COc1ccc(CNC(=O)c2c(O)nc3cc(C)ccn3c2=O)cc1 | 78% |
| Cc1ccc2oc(-c3ccc(Cl)c(NC(=O)c4cc5ccccc5o4)c3)nc2c1 | 39% (active) |
| O=c1[nH]c2sc3c(c2c(=O)n1-c1ccccc1)CCCC3 | 70% |
| Cn1cc(-c2cc3n(n2)CCC(=O)N3CCCC(=O)NCc2ccccc2)c2ccccc21 | 92% |
| CCN(CCCNC(=O)c1cc2cc3cc(OC)ccc3nc2s1)c1ccccc1 | 53% (active) |
| COc1ccc(-n2nc(C(=O)Nc3cccc(C(F)(F)F)c3)c3c4ccccc4n(C)c3c2=O)cc1 | 78% |
| COc1ccc(CNC(=O)CCc2c(C)nn(-c3ccc(N4CCOCC4)nn3)c2C)c(OC)c1 | 85% |
| COc1ccc(Cl)cc1NC(=O)CN1Cc2ccccc2C1=O | 100% |
| Cc1ccc(S(=O)(=O)NCCc2cn3ccsc3n2)cc1 | 64% |
| Cc1ccccc1NC(=O)Cn1c(=O)n(Cc2ccccc2)c(=O)c2sc3ccccc3c21 | 65% |
| CCOc1cccc(OCCCn2c(-c3ccc(Br)cc3)nc3ccccc3c2=O)c1 | 64% |
| COc1ccc(-c2cn3c(n2)sc2cc(C(=O)NCCc4ccccc4)ccc23)cc1 | 86% |

| Structure (SMILES) | survival |
| --- | --- |
| Cc1cccc(N2CCN(C(=O)c3ccc4nc(N5CCC(C)CC5)sc4c3)CC2)c1C | 1% (active) |
| CC(=O)c1cccc(NS(=O)(=O)c2cc3c(cc2C)N(C(C)=O)CCO3)c1 | 95% |
| Cc1ccc(C)c(NC(=O)n2ncc3cc(Cl)ccc32)c1 | 82% |
| Cc1cccc(OCCCn2c(CCNC(=O)C3CCCCC3)nc3ccccc32)c1 | 37% |
| Cc1ccc(C(=O)N2c3ccc(C)cc3C(C)(c3ccccc3)CC2(C)C)cc1 (configuration not stated) | 4% (active) |
| CC(C)C(NS(=O)(=O)c1ccccc1)C(C)C | 97% |
| CN(C)CCNC(=O)C(=O)NCC(c1cccnc1)N1CCN(c2ccc(F)cc2)CC1 (configuration not stated) | 69% |
| CC(C)(C)n1cnc2cc(N=Cc3ccccc3O)ccc21 | 81% |
| COC(=O)c1ccc(C(=O)Nc2ccc(-c3nc4cc(NC(=O)c5ccc(C(=O)OC)cc5)ccc4o3)cc2)cc1 | 60% |
| COc1ccc(CNC(=O)C2CCN(C(=O)c3ccc(-n4ccc5ccccc54)s3)CC2)cc1 | 90% |
| Cc1nc2c(C(=O)NCCc3ccc(Cl)cc3)c[nH]n2c(=O)c1Cc1ccc(Cl)cc1 | -14% (active) |
| CCOc1ccccc1NC(=O)C1CCN(S(=O)(=O)c2ccc3c(c2)CCCN3C(C)=O)CC1 | 75% |
| COc1cccc(/C=N/NC(=O)COc2c(C)cccc2C)c1O | 88% |
| CCOc1ccc(-c2nc3ccccc3c(=O)o2)cc1 | 68% |
| COc1ccc(S(=O)(=O)N2CCC(C(=O)NC(C)c3ccccc3)CC2)cc1 (configuration not stated) | 79% |
| Cn1c(C(=O)NCc2cccc(F)c2)cc2cc(S(=O)(=O)N3CCCCC3)ccc21 | 81% |
| O=C(Nc1ccc(S(=O)(=O)N2CCC(c3nc4ccccc4s3)CC2)cc1)c1ccccc1F | 57% |
| CCOC(=O)N1CCN(Cc2nc3cc(NC(=O)CC)ccc3n2C(C)C)CC1 | 100% |
| Cc1ccc(C(=O)N(Cc2ccc(N(C)C)cc2)CC2CCCO2)cc1 (configuration not stated) | 50% |
| Cc1cc2oc(C(=O)N(Cc3ccc(N(C)C)cc3)CC3CCCO3)c(C)c2cc1Cl (configuration not stated) | 65% |
| CCOC(=O)Cn1c(=O)oc2cc(S(=O)(=O)NC(C)c3ccccc3)ccc21 (configuration not stated) | 66% |
| O=C(Nc1ccc2oc(-c3ccc4ccccc4c3)nc2c1)c1cc(Cl)ccc1Cl | 86% |
| Cc1ccc(OCCn2c(CNc3ccccc3C)nc3ccccc32)cc1 | 42% (active) |
| CC(C)Nc1nc2c(-c3cccc(Br)c3)nnn2c2ccccc12 | 69% |
| O=C(Nc1cc(Cl)ccc1O)c1nc2ncccn2n1 | 74% |

| Structure (SMILES) | survival |
| --- | --- |
| CCCCCCn1c(CNC(=O)c2ccccc2)nc2ccccc21 | 66% |
| Cc1ccc(-c2cn3c(n2)sc2cc(C(=O)NCCCN4CCCCCC4)ccc23)cc1 | -4% (active) |
| CCOc1ccccc1CNC(=O)CN(c1ccc(C)cc1)S(=O)(=O)N(C)C | 70% |
| COc1ccc(OC)c(/C=C(/C#N)c2nc(-c3ccc(-c4ccccc4)cc3)cs2)c1 | 52% |
| CCc1c(C)sc(NC(=O)C2c3ccccc3Oc3ccccc32)c1C(=O)OC(C)C | 41% (active) |
| O=C(Nc1ccc(F)cc1)N1CCCC(c2nc3c(nnn3Cc3ccccc3Cl)c(=O)[nH]2)C1 (configuration not stated) | 88% |
| CCOc1ccc(-c2cc(NC(=O)Nc3ccccc3C(F)(F)F)c(C(=O)OC)s2)cc1 | 60% |
| CCN(CC)CCCNC(=O)CN1N=C(c2ccccc2)CCC1=O | 87% |
| Cc1cc(Nc2ccccc2C)nc(-n2nc(C)cc2C)n1 | 83% |
| Cc1ccc(C(=O)Nc2nc3nc(C)cc(=O)n3[nH]2)cc1 | 91% |
| CCOC(=O)c1cccc(NC(=O)c2cnn(-c3ccccc3)c2-n2cccc2)c1 | 80% |
| O=C(c1cc2c(Cl)nc3ccccc3c2s1)N1CCCCC1 | 46% (active) |
| O=C(NCC(c1cccnc1)N1CCN(c2ccccc2F)CC1)c1ccc(F)cc1 (configuration not stated) | 92% |
| Cc1ccc(C)c(N2CCN(c3ncnc4onc(C)c34)CC2)c1 | 90% |
| CCCNC(=O)C1CCN(Cc2cc3ccccc3n2Cc2ccccc2)CC1 | 87% |
| Cc1ccc(NC(=O)CSc2nnc3scc(-c4ccccc4)n23)cc1 | 15% (active) |
| CC(=O)c1ccc(N2CCN(c3ccc(NC(=O)c4ccc(F)cc4)cc3C(=O)O)CC2)cc1 | 55% |
| CCOCCCN1C(=O)c2[nH]nc(-c3ccccc3O)c2C1c1ccc(CC)cc1 (configuration not stated) | 39% (active) |
| CCN(CC)C(=O)N1c2ccccc2Sc2ccccc21 | 99% |
| COc1ccc(CN2COc3ccc4c(-c5ccc(OC)cc5)cc(=O)oc4c3C2)cc1 | 65% |
| COCCNC(=O)c1ccc2nc(CCc3ccccc3)oc2c1 | 112% |
| COc1ccc2nc(-c3ccc(N)cc3)[nH]c2c1 | 58% |
